In the library only some 1.3% were active in any assay of this set; here they are far more common.
Fam108B inh = blocks mouse Fam108B hydrolase in RBBP9 counter-screen | hit rate 0.33% among 300,000 | recombinant Fam108B, FP-Rh probe fluorescence polarization | inhibition, % at 9.51 µM;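 active = inhibition above the screen mean inhibition plus 3 SD, computed separately per campaign, cut at about 18% in these data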;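 also: inhibitors lower polarization as less probe binds the enzyme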
PME-1 inh = blocks human protein phosphatase methylesterase 1; Q9Y570; recombinant PME-1, FP-Rh probe fluorescence polarization; inhibition, % at 5.9 µM; hit rate 0.53% among 320,000;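 active = inhibition above the campaign mean of all compounds plus 3 SD, cut at about 26% in these data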;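 also: competitive labeling of PME-1 active site by serine hydrolase directed probe; 0% = PME-1 with DMSO and 100% = wells lacking PME-1 enzyme; inhibitors block probe labeling so polarization falls and inhibition rises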
LYPLA1 inh = counter-screen for PME1 inhibitors: inhibitors of human LYPLA1 | O75608 | recombinant LYPLA1, FP-Rh probe fluorescence polarization | inhibition, % at 5.9 µM | hit rate 0.16% among 320,000;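 active = inhibition above the mean of all tested compounds plus 3 SD, set per campaign, cut at about 14% in these data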;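 also: inhibitors block serine hydrolase probe labeling of LYPLA1 so polarization falls; 0% = enzyme with DMSO and 100% = wells lacking LYPLA1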
Target sequence (O75608 whole entry, looked up): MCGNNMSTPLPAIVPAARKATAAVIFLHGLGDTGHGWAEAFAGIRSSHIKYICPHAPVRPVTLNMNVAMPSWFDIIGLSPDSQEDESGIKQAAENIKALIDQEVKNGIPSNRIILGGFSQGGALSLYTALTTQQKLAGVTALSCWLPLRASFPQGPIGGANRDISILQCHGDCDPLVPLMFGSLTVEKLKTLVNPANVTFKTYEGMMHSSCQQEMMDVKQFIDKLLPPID
LYPLA2 counter = blocks human lysophospholipase 2, a PME1 counter-screen. recombinant LYPLA2, FP-Rh probe fluorescence polarization. inhibition, % at 5.9 µM. hit rate 0.38% among 320,000. AID 2177;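 active = inhibition above the screen-wide mean plus 3 SD, limit set per campaign, cut at about 26% in these data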;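 also: 0% = LYPLA2 with DMSO and 100% = wells lacking LYPLA2 enzyme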
Target sequence (O95372 whole entry, looked up): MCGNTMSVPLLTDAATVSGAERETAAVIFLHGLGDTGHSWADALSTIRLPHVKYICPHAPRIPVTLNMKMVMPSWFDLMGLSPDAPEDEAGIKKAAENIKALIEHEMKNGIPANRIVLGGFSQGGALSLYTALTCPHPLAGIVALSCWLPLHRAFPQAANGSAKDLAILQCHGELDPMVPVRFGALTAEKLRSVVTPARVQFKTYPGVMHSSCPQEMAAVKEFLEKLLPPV
PREPL inh = inhibitors of human prolyl oligopeptidase-like enzyme PREPL. recombinant PREPL, fluorescence polarization activity-based probe. inhibition, % at 5.96 µM. hit rate 0.68% among 320,000. AID 2751;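 also: 0% = enzyme with DMSO and 100% = wells lacking enzyme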
PREPL confirm = confirmation of human PREPL enzyme inhibitors. shares compounds with PREPL inh. recombinant PREPL, fluorescence polarization activity probe. inhibition, % at 5.96 µM. hit rate 67% among 2,000;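 also: 0% = protein with DMSO and 100% = wells lacking protein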
Starred values were filed as active, the others as inactive; nt = no result shown. Rule as the data show it, unless noted: active = inhibition above about 43%; inactive = the rest.

SMILES	Fam108B inh	PME-1 inh	LYPLA1 inh	LYPLA2 counter	PREPL inh	PREPL confirm
C[n+]1c(-c2ccccc2)sc([S-])c1-c1ccccc1	0	-1	1	0	57*	69*
CC(C)C(NC(=O)c1ccc(Cl)cc1)C(=O)NCC1CCCO1 (stereo not drawn)	-1	-3	0	-1	-2	nt
O=C(CCCN1C(=O)S/C(=C\C=C\c2ccccc2)C1=O)Nc1ccc(C(=O)O)cc1	-11	-17	-11	-7	-20	nt
CC(C)Nc1ccc(Nc2ccnc3cc4ccccc4cc23)cc1	8	-64	0	7	60*	62*
CCN1CCN(c2ccc(NC(=O)COc3ccccc3Cl)cc2)CC1	-1	0	1	6	47*	40
O=C(O)c1ccccc1NS(=O)(=O)c1ccc(NN=Cc2ccc(F)cc2)c([N+](=O)[O-])c1	nt	nt	nt	nt	44*	37
COc1ccc(OCC(=O)NNc2c3ccccc3nc3ccccc23)cc1	11	-49	1	-1	44*	50*
COc1ccc(-c2cn(Cc3ccc4c(c3)C(=O)c3ccccc3C4=O)nn2)cc1	6	1	0	4	48*	37
Cc1ncc([N+](=O)[O-])n1CC(=O)NC1CCCC1	5	6	2	4	26	nt
CC(C)(C)[C@@H]1COC(=O)[C@H](Cc2ccc(F)cc2)CC/C=C\C[C@@H](CC(=O)NCCO)C(=O)N1	nt	nt	nt	nt	49*	35
O=C(COC(=O)c1ccc2c(c1)OCCO2)Nc1cccc(S(=O)(=O)N2CCOCC2)c1	-5	4	4	3	72*	8
NC(=O)CC(NC(=O)c1ccccc1)c1ccc(N2CCN(c3ccccc3)CC2)c([N+](=O)[O-])c1 (stereo not drawn)	2	9	-4	14	17	nt
Cc1ccc(Nc2c(-c3ccccn3)nc3ccc(C)cn23)cc1	6	7	3	4	63*	69*
COc1ccccc1CNC(=O)/C=C/c1ccc(Br)o1	-4	0	-1	6	-3	nt
C#CCOCCOCCOCCNc1nc(N2CCN(C(=O)CCCCCCCCCCNC(=O)Cn3cc(CCCCCN)nn3)CC2)nc(N2CCN(C(=O)CCCCCCCCCCNC(=O)Cn3cc(CCCCCN)nn3)CC2)n1	4	-1	5	11	64*	62*
Cc1ccc(C(=O)Nc2nnc(CC(=O)N/N=C/c3ccncc3)s2)cc1	-6	-5	-11	-11	-11	nt
COc1ccc(-c2nnn(CC(=O)NCCc3ccc(OC)c(OC)c3)n2)cc1	-2	2	3	6	1	nt
C#CCOCCOCCOCCNc1nc(N2CCN(C(=O)[C@H](CCCCN)n3cc([C@@H](N)CO)nn3)CC2)nc(N2CCN(C(=O)[C@H](Cc3cc4ccccc4[nH]3)n3cc([C@@H](N)CO)nn3)CC2)n1	0	6	-1	-1	34	nt
CC1CCC(C(C)C)C(OC(=O)Cn2c(-c3ccc(Br)cc3)[n+](C)c3ccccc32)C1 (stereo not drawn)	0	-3	-1	-1	49*	44*
CCN(CC)c1ccc(N)cc1	nt	3	-6	-6	64*	39
COc1ccc(NC(=O)CN(C)C(=O)c2ccc(NS(=O)(=O)c3ccc(F)cc3)cc2)cc1	1	-4	-1	3	5	nt
CCCCCC(=O)Nc1cc(S(=O)(=O)N2CCOCC2)ccc1Oc1ccc(OCC)cc1	-2	-2	-1	-4	0	nt
Cc1ccc(Oc2ccc(Cl)cc2N)cc1	-2	0	2	0	0	nt
COc1ccc(-c2cnnc(N/N=C/c3ccc(O)c(O)c3)n2)cc1	12	29*	-8	-15	73*	37
Cn1c(SCC(=O)Nc2ccc3cn[nH]c3c2)nnc1-c1cnccn1	-2	-7	-1	4	-7	nt
SMILES	Fam108B inh	PME-1 inh	LYPLA1 inh	LYPLA2 counter	PREPL inh	PREPL confirm
O=S(=O)(Nc1nccs1)c1ccc(NS(=O)(=O)c2c(F)cc(F)c(Cl)c2F)cc1	nt	nt	nt	nt	10	nt
Cc1cc(C)c(NC(=O)CN(C)C(=O)C2CC(=O)N(c3cccc4ccccc34)C2)c(C)c1 (stereo not drawn)	nt	-3	1	8	-3	nt
CCCC(=O)N1CCN(c2ccc(NC(=O)c3cc4ccccc4o3)cc2Cl)CC1	3	5	-6	3	45*	36
O=[N+]([O-])c1ccc2c(c1)C(N1CCOCC1)/C(=C/COc1ccc(F)cc1)O2 (stereo not drawn)	-5	4	0	0	48*	36
CC(=O)c1ccc(NC(=O)C(C)Sc2nnc3ccccn23)cc1 (stereo not drawn)	nt	3	0	3	1	nt
O=C(Cn1cc(C(F)(F)F)cc(Cl)c1=O)Nc1cccc(S(=O)(=O)N2CCCCC2)c1	nt	-1	-2	0	-1	nt
CCn1c2ccccc2c2cc(CNCc3ccc(OC)cc3OC)ccc21	2	-3	5	-1	49*	51*
COc1ccc2c(c1)c(C(O)CN1CCN(Cc3ccc4c(c3)OCO4)CC1)c(C)n2C (stereo not drawn)	-5	3	2	3	47*	32
O=C(Cc1cccs1)N1CCN(S(=O)(=O)c2cc(Cl)ccc2Cl)CC1	-2	4	2	1	8	nt
COc1ccc(CNc2nnnn2C)c(OC)c1	0	-2	1	4	-9	nt
O=C(CN(Cc1ccccc1Cl)C(=O)c1csnn1)NC1CCCC1	6	-1	3	2	-7	nt
C/C(=N\NC(=O)c1ccccc1[N+](=O)[O-])c1ccc(Br)s1	1	8	-2	0	-8	nt
COc1ccc(NC(=O)c2sc3ncn(CC(=O)N4CCN(c5ccccn5)CC4)c(=O)c3c2C)cc1OC	-3	-8	-1	-2	58*	49*
O=C(c1ccccc1)c1ccc2nc(-c3ccco3)c(-c3ccco3)nc2c1	9	-6	-2	6	62*	51*
O=C(O)c1cccnc1Sc1ccc(Br)cc1	1	-3	-1	2	3	nt
O=C(Cc1ccccc1)Nc1cccc(N2CCCC2)c1	-1	-5	-1	-6	51*	19
Nc1ccc2nc(-c3cccc(-c4nc5ccc(N)cc5[nH]4)n3)[nH]c2c1	13	-20	-8	-31	56*	38
Cc1ccc(NC(=S)Nc2ccc3nc(-c4ccccn4)c(-c4ccccn4)nc3c2)cc1C	7	8	-2	4	44*	37
COc1cc(/C=N/n2c(C)n[nH]c2=S)ccc1OCc1ccc(F)cc1	-3	3	2	7	50*	42
C/C(=N\NC(=O)C1(C)CC1(Br)Br)c1ccc(NC(=O)c2ccc(C)o2)cc1 (stereo not drawn)	4	-2	-4	-1	-4	nt

Bioassay records as filed in PubChem.
